Measurements as given in PubChem BioAssay AID1159580 (chemical genetic matrix, 2015).
The whole screen tested about 5,500 compounds, of which about 2,000 (36%) were called active. About 18% were inconclusive and are not listed. The list shows a part of the results. Values without a mark were called inactive. Cut-off read from the data, not from the text of the source: active = normalized growth mostly below about 0.91 (no sharp cut-off); inconclusive = no clear call, values can overlap the other calls; inactive = mostly above about 0.92.

Assay: chemical genetic growth profiling, strain panel (AID 1159580);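 note: tested at 20 µM; growth read once vehicle control cultures reached saturation at 30 °C; 1 = growth at the plate median or of vehicle wells; lower values mean less growth of the strain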
Conditions: S. cerevisiae deletion strains, growth OD
[1] = locus YAR019C, strain CDC15, active compounds read low
[2] = locus YBL105C, strain PKC1, active compounds read low
[3] = locus YBR135W, strain CKS1, active compounds read low
[4] = locus YBR136W, strain MEC1, active compounds read low
[5] = locus YBR160W, strain CDC28, active compounds read low
[6] = locus YDL017W, strain CDC7, active compounds read low
[7] = locus YDL028C, strain MPS1, active compounds read low
[8] = locus YDL101C, strain DUN1, active compounds read low
[9] = locus YDL108W, strain KIN28, active compounds read low
[10] = locus YDL132W, strain cdc53, active compounds read low
[11] = locus YDL214C, strain PRR2, active compounds read low
[12] = locus YDR052C, strain DBF4, active compounds read low
[13] = locus YDR054C, strain cdc34, active compounds read low
[14] = locus YDR226W, strain ADK1, active compounds read low
[15] = locus YDR477W, strain SNF1, active compounds read low
[16] = locus YER123W, strain YCK3, active compounds read low
[17] = locus YER133W, strain GLC7, active compounds read low
[18] = locus YFL009W, strain cdc4, active compounds read low
[19] = locus YFL029C, strain CAK1, active compounds read low
[20] = locus YFR003C, strain YPI1, active compounds read low
[21] = locus YFR019W, strain FAB1, active compounds read low
[22] = locus YFR028C, strain CDC14, active compounds read low
[23] = locus YGR040W, strain KSS1, active compounds read low
[24] = locus YGR052W, strain FMP48, active compounds read low
[25] = locus YGR092W, strain DBF2, active compounds read low
[26] = locus YHR030C, strain SLT2, active compounds read low
[27] = locus YHR079C, strain IRE1, active compounds read low
[28] = locus YHR082C, strain KSP1, active compounds read low
[29] = locus YHR205W, strain SCH9, active compounds read low
[30] = locus YIL147C, strain SLN1, active compounds read low
[31] = locus YJL095W, strain BCK1, active compounds read low
[32] = locus YJL128C, strain PBS2, active compounds read low
[33] = locus YJL157C, strain FAR1, active compounds read low
[34] = locus YJR016C, strain ILV3, active compounds read low
[35] = locus YJR066W, strain TOR1 (second series), active compounds read low
[36] = locus YJR066W, strain TOR1, active compounds read low
[37] = locus YKL048C, strain ELM1, active compounds read low
[38] = locus YKL067W, strain YNK1, active compounds read low
[39] = locus YKL101W, strain HSL1, active compounds read low
[40] = locus YKL193C, strain SDS22, active compounds read low
[41] = locus YKL203C, strain TOR2, active compounds read low
[42] = locus YLR113W, strain HOG1, active compounds read low
[43] = locus YLR133W, strain CKI1, active compounds read low
[44] = locus YLR403W, strain SFP1, active compounds read low
[45] = locus YML070W, strain DAK1, active compounds read low
[46] = locus YMR001C, strain CDC5, active compounds read low
[47] = locus YMR205C, strain PFK2 (second series), active compounds read low
[48] = locus YMR277W, strain FCP1, active compounds read low
[49] = locus YNL006W, strain LST8, active compounds read low
[50] = locus YNL020C, strain ARK1, active compounds read low
[51] = locus YNL161W, strain CBK1, active compounds read low
[52] = locus YNL183C, strain NPR1, active compounds read low
[53] = locus YNL207W, strain RIO2, active compounds read low
[54] = locus YNL222W, strain SSU72, active compounds read low
[55] = locus YNL307C, strain MCK1 (second series), active compounds read low
[56] = locus YOL078W, strain AVO1, active compounds read low
[57] = locus YOL136C, strain PFK27, active compounds read low
[58] = locus YOR061W, strain CKA2, active compounds read low
[59] = locus YOR119C, strain RIO1, active compounds read low
[60] = locus YOR231W, strain MKK1, active compounds read low
[61] = locus YOR329C, strain SCD5, active compounds read low
[62] = locus YPL031C, strain PHO85, active compounds read low
[63] = locus YPL153C, strain RAD53, active compounds read low
[64] = locus YPL204W, strain HRR25, active compounds read low
[65] = locus YPL209C, strain IPL1, active compounds read low
[66] = locus YPL256C, strain CLN2, active compounds read low
[67] = locus YPR025C, strain CCL1, active compounds read low
[68] = locus YPR106W, strain ISR1, active compounds read low
[69] = locus YPR111W, strain DBF20, active compounds read low
[70] = strain NNK1, active compounds read low
[71] = strain TSCII, active compounds read low

Structure (SMILES): Cc1cc(C(=O)Nc2ccc(Cl)cc2)nn1C(C)(C)C
- normalized growth [1]: 0.985
- normalized growth [2]: 1
- normalized growth [3]: 0.995
- normalized growth [4]: 1
- normalized growth [5]: 0.99
- normalized growth [6]: 0.995
- normalized growth [7]: 1.01
- normalized growth [8]: 0.984
- normalized growth [9]: 0.993
- normalized growth [10]: 0.989
- normalized growth [11]: 0.967
- normalized growth [12]: 1
- normalized growth [13]: 0.984
- normalized growth [14]: 0.987
- normalized growth [15]: 0.973
- normalized growth [16]: 0.955
- normalized growth [17]: 0.97
- normalized growth [18]: 0.989
- normalized growth [19]: 0.984
- normalized growth [20]: 1
- normalized growth [21]: 0.992
- normalized growth [22]: 1
- normalized growth [23]: 0.978
- normalized growth [24]: 0.958
- normalized growth [25]: 0.982
- normalized growth [26]: 1.08
- normalized growth [27]: 0.866
- normalized growth [28]: 1.15
- normalized growth [29]: 0.951
- normalized growth [30]: 0.998
- normalized growth [31]: 0.849
- normalized growth [32]: 0.942
- normalized growth [33]: 0.973
- normalized growth [34]: 0.984
- normalized growth [35]: 0.962
- normalized growth [36]: 1.11
- normalized growth [37]: 0.983
- normalized growth [38]: 0.976
- normalized growth [39]: 0.975
- normalized growth [40]: 0.993
- normalized growth [41]: 1.05
- normalized growth [42]: 0.801 (active)
- normalized growth [43]: 0.967
- normalized growth [44]: 0.956
- normalized growth [45]: 0.958
- normalized growth [46]: 1
- normalized growth [47]: 0.966
- normalized growth [48]: 0.975
- normalized growth [49]: 0.992
- normalized growth [50]: 0.964
- normalized growth [51]: 0.986
- normalized growth [52]: 0.893
- normalized growth [53]: 0.998
- normalized growth [54]: 0.992
- normalized growth [55]: 0.977
- normalized growth [56]: 0.985
- normalized growth [57]: 0.96
- normalized growth [58]: 0.977
- normalized growth [59]: 1.02
- normalized growth [60]: 0.877
- normalized growth [61]: 1
- normalized growth [62]: 0.982
- normalized growth [63]: 0.957
- normalized growth [64]: 0.962
- normalized growth [65]: 1
- normalized growth [66]: 0.817 (active)
- normalized growth [67]: 0.999
- normalized growth [68]: 0.979
- normalized growth [69]: 0.978
- normalized growth [70]: 0.984
- normalized growth [71]: 0.985

Structure (SMILES): Cc1nn(Cc2cccc(C(=O)Nc3ccc(Cl)cc3)c2)c(C)c1Br
- normalized growth [1]: 0.99
- normalized growth [2]: 0.976
- normalized growth [3]: 0.986
- normalized growth [4]: 0.976
- normalized growth [5]: 0.979
- normalized growth [6]: 0.985
- normalized growth [7]: 0.978
- normalized growth [8]: 0.981
- normalized growth [9]: 0.979
- normalized growth [10]: 0.976
- normalized growth [11]: 0.96
- normalized growth [12]: 0.986
- normalized growth [13]: 0.975
- normalized growth [14]: 0.978
- normalized growth [15]: 0.959
- normalized growth [16]: 0.946
- normalized growth [17]: 0.953
- normalized growth [18]: 0.978
- normalized growth [19]: 0.982
- normalized growth [20]: 0.977
- normalized growth [21]: 0.977
- normalized growth [22]: 0.981
- normalized growth [23]: 0.965
- normalized growth [24]: 1.01
- normalized growth [25]: 0.987
- normalized growth [26]: 1.1
- normalized growth [27]: 1.11
- normalized growth [28]: 1.06
- normalized growth [29]: 1.01
- normalized growth [30]: 0.978
- normalized growth [31]: 1
- normalized growth [32]: 0.952
- normalized growth [33]: 0.968
- normalized growth [34]: 0.985
- normalized growth [35]: 0.978
- normalized growth [36]: 1.06
- normalized growth [37]: 0.961
- normalized growth [38]: 0.965
- normalized growth [39]: 0.955
- normalized growth [40]: 0.975
- normalized growth [41]: 1.04
- normalized growth [42]: 0.923
- normalized growth [43]: 0.967
- normalized growth [44]: 0.99
- normalized growth [45]: 0.954
- normalized growth [46]: 0.979
- normalized growth [47]: 0.965
- normalized growth [48]: 0.98
- normalized growth [49]: 0.994
- normalized growth [50]: 0.965
- normalized growth [51]: 0.987
- normalized growth [52]: 1.04
- normalized growth [53]: 0.978
- normalized growth [54]: 0.981
- normalized growth [55]: 1
- normalized growth [56]: 0.973
- normalized growth [57]: 0.92
- normalized growth [58]: 0.96
- normalized growth [59]: 1.02
- normalized growth [60]: 0.968
- normalized growth [61]: 0.987
- normalized growth [62]: 0.963
- normalized growth [63]: 0.957
- normalized growth [64]: 0.935
- normalized growth [65]: 0.981
- normalized growth [66]: 1
- normalized growth [67]: 0.974
- normalized growth [68]: 0.982
- normalized growth [69]: 0.97
- normalized growth [70]: 0.982
- normalized growth [71]: 0.981
